# Screening results as filed in PubChem.
# C diff HTS – C. difficile growth inhibition. Clostridium difficile clinical isolate growth, OD600, 24 h; active compounds read low. growth activity, negative = inhibition, % at 16 µg/mL (by protocol). 86,000 tested, 0.25% active;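 active = mean growth activity at or below -80% and every replicate also at or below -80%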;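 also: 0% = DMSO wells and -100% = levofloxacin 16 µg/mL wells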
# An asterisk follows results filed as active; ! = not active in a repeat. The sample as a whole holds a higher share of hits than the screen did.
SMILES,C diff HTS
O=C(NCC[C@@H]1CC[C@@H](NC(=O)C2CCC2)[C@@H](CO)O1)Nc1ccc(Cl)cc1,3.3
CN(C)C(=O)c1cccc(-c2ccc(C3[C@@H]4CN(Cc5ccccc5F)C[C@H]3N4)cc2)c1 (stereo partly specified),59.3
O=C(C[C@H]1CC[C@H]2[C@@H](COC[C@@H](O)CN2C(=O)Nc2cc(Cl)cc(Cl)c2)O1)N1CCOCC1,-14.5
C[C@H]1CCCCO[C@H](CN(C)S(=O)(=O)c2cn(C)cn2)[C@@H](C)CN([C@@H](C)CO)C(=O)c2cc(NC(=O)CCCN(C)C)ccc2O1,-80.6*
OC[C@@H]1Nc2ccc(C#Cc3cccc(F)c3)cc2[C@@H]2NCC[C@H]12,-97.6*
CNC[C@@H]1OCCCC[C@H](C)Oc2ccc(NS(=O)(=O)c3cn(C)cn3)cc2C(=O)N([C@@H](C)CO)C[C@@H]1C,6.5
CO[C@H]1CN(C)C(=O)c2cc(NC(=O)Nc3ccccc3)ccc2OC[C@@H](C)NC[C@H]1C,-1.4
O=C(C[C@H]1C=C[C@@H](NS(=O)(=O)c2cccc(F)c2)[C@H](CO)O1)N1CCCCC1,3.7
C[C@@H]1CN([C@H](C)CO)C(=O)c2cc(C#CCN(C)C)cnc2O[C@@H]1CN(C)C,-2.2
COc1ccccc1-c1ccc2n(c1=O)C[C@@H]1[C@@H](CO)[C@H](C(=O)N[C@@H](C)c3ccccc3)[C@H]2N1C,-2.1
C[C@@H]1CN([C@H](C)CO)S(=O)(=O)c2ccc(C3=CCCC3)cc2O[C@H]1CN(C)CC1CCCC1,17.7
Cc1ccc(-c2ccc(C3[C@H]4CNC[C@@H]3N4Cc3ccccc3F)cc2)cc1 (stereo partly specified),17.2
C[C@@H]1CN([C@@H](C)CO)C(=O)c2cccc(NS(=O)(=O)c3ccccc3)c2O[C@@H]1CN(C)C(=O)NC1CCCCC1,-1.1
C[C@H](CO)N1C[C@H](C)[C@H](CN(C)C(=O)C2CC2)Oc2ncc(C#CC(C)(C)O)cc2C1=O,-3.9
CO[C@H]1CN(C)C(=O)c2cc(NC(=O)Nc3ccccc3)ccc2OC[C@@H](C)NC[C@@H]1C,-0.7
COc1ccc(NC(=O)Nc2cccc3c2O[C@H](CN(C)Cc2ccc(C(F)(F)F)cc2)[C@H](C)CN([C@@H](C)CO)C3=O)cc1,-100.8*
COc1ccc(C#Cc2ccc([C@@H]3[C@H]4CN(C(=O)Nc5cccc(F)c5)CCCCN4[C@H]3CO)cc2)cc1,52.8
Cc1ccc(-c2ccc([C@@H]3[C@@H]4CN(Cc5ccccc5F)C[C@H]3N4)cc2)cc1,-100.9*
Cc1ccccc1S(=O)(=O)N1CCCCN2[C@@H](CO)[C@@H](c3ccc(-c4cccc(F)c4)cc3)[C@@H]2C1,39.2
C[C@H]1CN([C@@H](C)CO)C(=O)c2cccc(NC(=O)Nc3ccc(C(F)(F)F)cc3)c2O[C@H]1CN(C)Cc1ccc(Oc2ccccc2)cc1,80.6
O=C(C[C@H]1CC[C@@H]2[C@H](COC[C@H](O)CN2C(=O)Nc2ccc(F)cc2)O1)NCC1CC1,33.3
COc1cccc(S(=O)(=O)N(C)C[C@H]2Oc3ncc(C#CCC(C)C)cc3C(=O)N([C@@H](C)CO)C[C@H]2C)c1,-2.8
CO[C@H]1CN(C)C(=O)c2cc(NC(=O)Nc3ccc(Cl)c(Cl)c3)ccc2OC[C@H](C)NC[C@@H]1C,-96.7*
O=C(C[C@H]1CC[C@H]2[C@@H](COC[C@@H](O)CN2C(=O)Nc2ccc(C(F)(F)F)cc2)O1)NCC1CCCCC1,-100.8*!
CN(C)CC(=O)N[C@H]1CC[C@H](CCNC(=O)Nc2ccc(Cl)cc2)O[C@H]1CO,1.5
SMILES,C diff HTS
O=C(NCC[C@H]1CC[C@@H](NC(=O)C2CC2)[C@@H](CO)O1)Nc1ccc(C(F)(F)F)cc1,-99.7*
O=C(C[C@@H]1CC[C@@H]2[C@H](COC[C@H](O)CN2C(=O)Nc2cc(Cl)cc(Cl)c2)O1)N1CCOCC1,-100.8*!
CO[C@H]1CN(C)C(=O)c2ccc(NC(=O)Nc3cc(Cl)cc(Cl)c3)cc2OC[C@H](C)NC[C@H]1C,-95.7*
C[C@@H]1CN([C@H](C)CO)C(=O)c2cccc(NC(=O)Nc3ccc(F)cc3)c2O[C@H]1CN(C)Cc1ccc(-c2ccccc2)cc1,-1.7
O=C(NCC[C@@H]1CC[C@H](NC(=O)C2CC2)[C@H](CO)O1)Nc1ccc(C(F)(F)F)cc1,-95.1*
COCCNC(=O)C[C@@H]1C[C@H]2c3cc(NC(=O)c4ccc5c(c4)OCO5)ccc3O[C@H]2[C@@H](CO)O1,1.0
Fc1ccccc1CN1[C@@H]2CNC[C@H]1C2c1ccc(-c2ccccc2)cc1 (stereo partly specified),-7.9
C[C@@H]1CCCCO[C@@H](CN(C)CC2CC2)[C@H](C)CN([C@H](C)CO)C(=O)c2cc(NC(=O)Nc3ccc(C(F)(F)F)cc3)ccc2O1,-9.3
Cc1noc(C)c1S(=O)(=O)N(C)C[C@H]1Oc2ccc(NS(=O)(=O)c3cccs3)cc2CC(=O)N([C@H](C)CO)C[C@H]1C,-7.7
CCNC(=O)C[C@H]1CC[C@@H]2[C@H](COC[C@@H](O)CN2C(=O)Nc2ccc(C(F)(F)F)cc2)O1,61.6
O=C(C[C@H]1CC[C@@H]2[C@H](COC[C@H](O)CN2C(=O)Nc2ccc(C(F)(F)F)cc2)O1)NCC1CC1,-22.6
O=C(C[C@@H]1CC[C@@H]2[C@H](COC[C@H](O)CN2C(=O)Nc2ccc(Cl)cc2)O1)NCC1CC1,11.6
C[C@@H]1CCCCO[C@@H](CN(C)C)[C@@H](C)CN([C@H](C)CO)C(=O)c2cc(NS(=O)(=O)c3cccs3)ccc2O1,1.8
C[C@H]1CN([C@@H](C)CO)C(=O)c2cc(NS(=O)(=O)c3ccc(Cl)cc3)ccc2O[C@H]1CN(C)Cc1ccccc1,3.4
CCCC(=O)N1CCC2(CC1)CN(C(C)=O)[C@@H](CO)c1c2c2ccc(OC)cc2n1C,-5.8
O=C(Nc1ccc2c(c1)[C@@H]1C[C@H](CC(=O)N3CCCCC3)O[C@@H](CO)[C@@H]1O2)c1cccnc1,-2.4
CC(C)C#Cc1cnc2c(c1)C(=O)N([C@H](C)CO)C[C@H](C)[C@@H](CN(C)Cc1ccc3c(c1)OCO3)O2,0.7
O=C(NCC[C@H]1CC[C@H](NC(=O)C2CC2)[C@H](CO)O1)Nc1ccc(Cl)cc1,2.3
O=C(Nc1cccc(F)c1)N1CCCCN2[C@H](CO)[C@@H](c3ccc(C#Cc4ccccc4)cc3)[C@@H]2C1,-3.0
CN1c2ccc(Br)cc2[C@@H]2[C@@H](CCN2C(=O)Nc2ccc(F)cc2)[C@@H]1CO,15.3
COc1ccc(NC(=O)Nc2ccc3c(c2)[C@H]2C[C@H](CC(=O)N[C@@H](C)c4ccccc4)O[C@@H](CO)[C@H]2O3)cc1,3.5
C[C@H]1CN([C@@H](C)CO)C(=O)c2cc(C3=CCCCC3)cnc2O[C@H]1CN(C)Cc1ccccn1,3.7
CN(C)CC(=O)N[C@@H]1CC[C@@H](CCNC(=O)Nc2ccc(C(F)(F)F)cc2)O[C@@H]1CO,-100.3*
